Hits are enriched below; roughly 1.2% of the tested compounds scored in any of these assays.
MsrA inh – bovine MsrA enzyme inhibitors, primary screen, biochemical, absorbance, HTS; Methionine sulfoxide reductase A (Bos taurus); purified bovine MsrA, absorbance read-out; inhibition, % at 15.5 µM; 0.75% of 360,000 active;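 also: 0% = vehicle wells with enzyme and 100% = reference inhibitor wells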
MsrA act – bovine MsrA enzyme activators, primary screen, biochemical, absorbance, HTS | Methionine sulfoxide reductase A (Bos taurus) | purified bovine MsrA, absorbance read-out | activation, % at 10.6 µM | 0.3% of 360,000 active; in the data active = activation above about 7.5%;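 also: 0% = vehicle and 100% = reference activator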
NPR2 activator – human GC-B receptor activators, primary screen, HEK293 GC-B cells, cGMP TR-FRET, EC30 CNP. 0.11% of 370,000 active. 0% at EC30 CNP, 100% saturating CNP. activation, % at 10 µM. Atrial natriuretic peptide receptor 2 (Homo sapiens), P20594;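 active = activation at 10 µM reaching about 35% in either raw or pattern-adjusted values, limit read from the data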
GC-A act – GC-A stimulated cGMP production enhancers – HEK293 GC-A cells, cGMP TR-FRET, EC30 ANP, primary screen; 0.14% of 370,000 active; Atrial natriuretic peptide receptor 1 (Homo sapiens), P16066; activation, % at 10 µM; 0% at EC30 ANP, 100% saturating ANP; in the data active = activation above about 40%
MsrA conf – bovine MsrA inhibitors, retest, confirmation, biochemical, absorbance, HTS; shares compounds with MsrA inh; purified bovine MsrA, absorbance read-out; inhibition, % at 15.5 µM; 41% of 2,300 active; AID 651822, 2012;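 also: coupled to thioredoxin reductase with NADPH and selenocystamine and DMSO as substrate; 0% = vehicle only and 100% = full effect of reference inhibitor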
* = called active by the depositor; · = no result shown. Rule as the data show it, unless noted: active = inhibition above about 4.5%; inactive = the rest.

SMILES | MsrA inh | MsrA act | NPR2 activator | GC-A act | MsrA conf
COc1ccc(-c2nn(CCC(=O)O)cc2/C=C2\SC(N)=NC2=O)cc1OC | 5.6* | -4.5 | 2.7 | -4.2 | 3.0
NS(=O)(=O)c1ccc(-c2ccc(C=O)o2)cc1 | 4.7* | -12.2 | -5.8 | -0.9 | 3.0
NC(=O)Cc1nc(-c2ccc([N+](=O)[O-])cc2)cs1 | 5.0* | -3.7 | -3.9 | 4.8 | 0.9
c1csc(CNc2ncnc3ccc(-c4ccoc4)cc23)c1 | 1.9 | -2.0 | 27.7 | 30.8 | ·
COc1ccc2[nH]c3c(c2c1)CCN[C@]31C(=O)Nc2ccccc21 | · | · | 6.0 | 0.8 | ·
O=C(N/N=C/c1cccc(Br)c1)c1ccc(Cn2cc(Br)cn2)o1 | 0.9 | 3.1 | 2.4 | -4.2 | ·
C(=N\Nc1nc2ccccc2[nH]1)/c1ccncc1 | 5.0* | -3.6 | -8.3 | -5.4 | 2.5
Cc1ccc(/C=N/NC(=O)c2nnn(-c3nonc3N)c2-c2ccc3c(c2)OCO3)s1 | 5.0* | -5.1 | -1.3 | -0.1 | 4.6*
COc1cc(/C=N/n2cnnc2-n2nc(C)cc2C)cc([N+](=O)[O-])c1O | 5.2* | -5.4 | -2.7 | 3.8 | 3.9
CCOC(=O)[C@]12CCCCC/C=C\1N(CCc1ccc(Cl)cc1)C(=O)[C@H]2CC(=O)NCc1cccs1 | · | · | -6.8 | 2.1 | ·
Nc1n[nH]c(N)c1N=Nc1ccccc1 | 5.0* | -5.1 | 0.3 | 0.9 | 3.9
Cc1nn(C)c(C)c1/C=C/C(=O)O | -0.9 | -5.0 | 3.6 | 0.5 | ·
O=C(O)c1ccc(N(c2ccccc2)c2ccccc2)cc1 | 5.1* | -5.0 | -4.2 | -2.8 | 1.9
Cc1cc(NC(=O)CC#N)n(-c2ccccc2)n1 | -0.3 | -2.6 | -2.9 | -0.3 | ·
COc1cc([N+](=O)[O-])cc(/C=N/NC(=O)c2ccc(C)nc2)c1O | 2.0 | -1.3 | 2.2 | -0.3 | ·
CC1(C)CC(N2CCN(Cc3ccccc3)CC2)=CC(=[N+]2CCCCC2)C1 | 4.1 | -12.0 | -3.5 | -3.8 | ·
CC1(C)Cc2c(c(=S)nc(-c3ccccc3)n2Cc2cccnc2)CO1 | 4.4 | -7.5 | 2.1 | -1.6 | ·
O=C1C(Cl)=C(NCCc2ccccc2)C(=O)N1CCc1ccccc1 | -0.7 | -1.5 | 0.6 | 3.9 | ·
Cc1ccc(NC(=O)/C(=C\C=C\c2ccccc2)NC(=O)c2ccccc2)cc1 | 3.9 | -7.4 | 7.6 | -2.9 | ·
COc1cc(C(=O)N/N=C/c2sc(N3CCOCC3)nc2-c2ccccc2)cc(OC)c1OC | 6.6* | -5.4 | 4.4 | 3.1 | 3.3
C[C@H]1[C@H](NC(=O)c2cccc(C(F)(F)F)c2)CC[C@@]23CCCN2C(=O)CCC[C@@H]13 | · | · | -3.3 | -0.8 | ·
O=C(O)c1ccc(NC2=C(Cl)C(=O)c3ccccc3C2=O)cc1 | -1.6 | 2.5 | 5.7 | 11.8 | ·
CCCc1ccc(-c2cc(NC(=O)Cc3c(C)[nH]c4ccccc34)ccc2N(C)c2cccnc2)cc1 | 0.9 | · | 4.3 | 1.4 | ·
O=C(N/N=C/c1sc(N2CCOCC2)nc1-c1ccccc1)c1ccccc1Cl | 0.3 | -10.7 | -2.6 | 0.8 | ·
O=[N+]([O-])c1ccc(Sc2nc3ccccc3[nH]2)c(Cl)c1 | -0.2 | · | 2.7 | 0.2 | ·
SMILES | MsrA inh | MsrA act | NPR2 activator | GC-A act | MsrA conf
CCCn1c(/C=N/Nc2nc3ccccc3[nH]2)nc2ccccc21 | 1.9 | 4.4 | 2.6 | 0.5 | ·
Cc1ccsc1/C=N/Nc1nc2ccccc2[nH]1 | 4.8* | -5.5 | -6.7 | -10.9 | 2.7
COc1ccc(/C=N/Nc2nccnc2Cl)cc1 | 4.7* | -5.2 | 0.0 | 3.6 | 2.1
Cc1ccc2c(c1)C(O)(CC(=O)/C=C/C=C/c1ccccc1)C(=O)N2 (configuration not stated) | 6.3* | -6.6 | 4.2 | 0.5 | 3.9
COCCNC(=S)N(CCO)Cc1cc2cc3c(cc2[nH]c1=O)OCO3 | 5.1* | -7.3 | 7.4 | 0.1 | 5.1*
COC(=O)C(CCSC)NC(=O)c1cc2c(n(-c3ccc(C)cc3)c1=O)CCCC2=O (configuration not stated) | 5.5* | -9.8 | -1.4 | 0.8 | 0.1
Cc1ccc(Nc2n[nH]c(C)c2[N+](=O)[O-])c(C)c1 | 10.4* | 0.1 | -7.1 | 0.7 | 9.1*
COC(=O)[C@]12C[C@H](CC(=O)N3CCCCC3)C(=O)N(CCC3=CCCCC3)C1=C[C@H](C(C)(C)C)O[C@@H]2C | -0.4 | · | -5.1 | -7.3 | ·
O=C(Nc1cccc(C(=O)O)c1)/C(=C\c1ccccc1)NC(=O)c1ccccc1 | 2.9 | -5.2 | -4.5 | -2.5 | ·
Cc1ccc(-n2c(=S)sc3c(=O)n(-c4ccc(F)cc4)c(SCC(=O)O)nc32)cc1C | 5.3* | -6.0 | 6.9 | 3.2 | 1.9
N/C(=N\N=C\c1ccc([N+](=O)[O-])cc1)c1nonc1N | 1.0 | -2.4 | -3.1 | -1.4 | ·
CCOc1cc2c(cc1C=O)OC(C)C2 (configuration not stated) | 4.8* | -3.2 | 1.0 | 2.6 | 2.5
O=C(c1ccc(-c2nc3ccccc3s2)o1)N1CCN(c2ccccc2O)CC1 | 3.2 | -1.9 | -0.5 | 0.7 | ·
COC(=O)c1ccc(S(=O)(=O)N2CCC(NC(=O)Cc3cccc(C)c3)CC2)cc1 | · | · | 2.2 | -2.5 | ·
O=C1NC(=S)N/C1=C\c1ccccc1OCc1ccc(C(=O)O)cc1 | 6.4* | -1.5 | 2.3 | 2.6 | 3.1
O=C(N/N=C/c1ccco1)/C(=C/c1cccc([N+](=O)[O-])c1)NC(=O)c1ccccc1 | 5.4* | -3.1 | -4.8 | -2.2 | 3.9
Oc1ccc(C=NNc2ccccn2)c(O)c1 | 5.1* | -1.2 | -7.5 | -9.9 | 3.2
COc1ccc(/C=C2\SC(=O)N(CCNC(=O)C3CSC4(C)CCC(=O)N34)C2=O)cc1 (configuration not stated) | 6.4* | -7.5 | -3.1 | -1.6 | 3.0
Nc1nonc1-c1nc2ccccc2n1CC(=O)O | 1.2 | -4.1 | 2.7 | 0.7 | ·
CC(Nc1cc(N2CCNCC2)ccc1[N+](=O)[O-])c1ccccc1 (configuration not stated) | 2.7 | 0.9 | -7.4 | -6.4 | ·
COC(=O)c1sccc1NC(=O)c1ccc(C)o1 | 0.6 | -0.9 | -4.8 | 2.6 | ·
O=C(N/N=C/c1ccc(N2CCCC2)c([N+](=O)[O-])c1)c1cccnc1 | 7.5* | -3.8 | -6.9 | -7.2 | 5.5*
O=C(N/N=C/c1ccc[nH]1)c1cccnc1 | 5.7* | -5.2 | 5.4 | -1.9 | 5.2*
CCOC(=O)CSc1nc2c(sc(=S)n2-c2ccc(CC)cc2)c(=O)[nH]1 | 2.9 | -0.1 | 1.5 | -1.5 | ·
O=C(OC12CCCN(C1)/C(=C/c1cccc(Cl)c1)C2)C1CCCC1 (configuration not stated) | · | · | -13.6 | 0.9 | ·
CSc1ccc(/C=N/n2nnnc2N)cc1 | 5.3* | -5.5 | 0.4 | -0.5 | 5.2*
O=c1cnn(-c2ccccc2)c(-c2ccccc2)c1 | 12.5* | -4.5 | -0.9 | 1.4 | 9.5*

Source: PubChem BioAssay (several laboratories)
